For the first assay, the system named is RARa homodimer (NR concentration 270 nM). Briefly: PBM binding z-score (relative to random genomic background probes); higher = stronger binding; sequences stand for … in GC…GCGATTGACAGCGTAGAATGAAGG
The procedure, abridged:
(§1)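 Each nuclear receptor dimer, without ligand, was incubated for 1 h on custom Agilent 4×180K protein-binding microarrays. Binding was detected with antibodies against each partner (one per run), and scanned fluorescence was regression-normalized. The binding z-scores are referenced to random human genomic background probes.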
With GATACAGGGTCAGCTAGAGGCCTGAGTATGGAAA, the PBM binding z-score was -0.534.

In the case of CTCGAAAGGTCGTGCTCAGGTGAGCATACCAAAC, the PBM binding z-score is -0.133.

For CGTCCAAGGTCAAAGGTCAGTGAGGAGATGACGG, the PBM binding z-score came to 5.49.

As to GATGCTAGGTCAACTGATGGTCAGCTAAAGCTCG, the PBM binding z-score is -0.157.

Sequence AGATTGAGGTTATTAAGATCAGGGAATTGCGGTC yielded a PBM binding z-score of 0.972.

CGTCCAAGGCCAATGCTAGGTCAGTGAAAGCATT returned a PBM binding z-score of -1.03.

On to GAAACAGGGTCAAGGCCAGAGTACGCGTATTGAT, for which the PBM binding z-score is 0.267.

The sequence CCGCCTAGGTCAGGGCCAGTATAGGAGGAACGTT showed a PBM binding z-score of -0.0818.

The sequence CCGAGTAGGTTAGGGGGCATTCAGGCAACGGTGA yielded a PBM binding z-score of 0.807.

As to ACTCGGAGGACAACGGTCAGAGCTACGCCAGTGA, the PBM binding z-score was found to be 0.128.

CGTCAAAGTTCAACTAAGGTAACGTACAGCACGC yielded a PBM binding z-score of 2.23.

GCGACTGGGGCATCAGCAGGTTACAATAACTTAA registered a PBM binding z-score of -0.54.

Sequence TCTCGGAAGACACGAAAGGTCAGAGCTCGACATC gave a PBM binding z-score of 1.14.

Regarding TCGAGAAGGTTAGTCGGGGCATTCAGCCAACATA, the PBM binding z-score was -0.434.

In turn, AGAATGAGGTTATACGTAGATCAGGGAGGAAAGT showed a PBM binding z-score of 0.507.

As for ATATGTAGGTTATCGGGCCATTCAGTTTGCGCAT, the PBM binding z-score amounted to 1.09.

Sequence TATACAGGGTAAAAGGCCAGAGTACGAATGTCGA returned a PBM binding z-score of 0.622.

In the case of CCTGCTAGGTAAATGGTCAGCTAAAGCAGCTCGC, the PBM binding z-score was -0.6.

As to TCTAATTGGTCAAAGGTCACACACTCGAAATGCG, the PBM binding z-score was 5.86.

Regarding TCATATAGGTTAATGCTAGGTGAAAGTCCGATCT, the PBM binding z-score came to 1.51.

TAGCCTAGGTCAGATCGGCCCAGTATACGCTATA registered a PBM binding z-score of -0.69.

The sequence CAAACTAGGTAACAGAGGTCAAAGTCCGTGCGTA registered a PBM binding z-score of 1.62.

CCTTACGGGTCACTGACAGGTTACAGCATTTGGA had a PBM binding z-score of 0.367.

Turning to CCAGACAGGTGAAAAGTAACTCAGTCTGGTACGC, the PBM binding z-score worked out at 0.489.

Turning to ATCTCTAGGTAACCAAGATCAGTGAATGCCGAAC, the PBM binding z-score was found to be 0.145.

On to CCTACTGAGCCAAAGGTCATTGATTCCAATGCTC, for which the PBM binding z-score is 2.36.

For GCGACTGGGGCATCAGAAGGTTACCATAACTTAA, the PBM binding z-score is -0.432.

As for ATCTATAGGTAACCAAGTTCAGTGAATGCCGAAC, the PBM binding z-score was 0.671.

For the sequence CCAGACAGGTGAGAAGGCAACTCAGCCTCGATTA, the PBM binding z-score amounted to 0.0696.

For the sequence CCAGTCAGGTGAGAAGGTAACTCAGCCTCGATTA, the PBM binding z-score was determined as 0.15.

Take TCGACTAGGTTAGTCGGGGCATTCAGCCAACATA: the PBM binding z-score is -1.11.

Sequence CGTCCAAGTTCAACTAAGGTAACGTAAAGCACGC had a PBM binding z-score of 0.942.

As for AATACAGGGGCACTAGGCCAGAGTAGGTACGAAT, the PBM binding z-score was -0.664.

CCTGCTAGGTCATGGACAGCTAATCTACAGTATG returned a PBM binding z-score of 0.184.

The sequence GCTAGTTGGGCAGTAAAAGGTCACACACCGGTCG registered a PBM binding z-score of 2.32.

Take TCAGACGGGTGAAGGTAACTCAGGTACGCAGTCG: the PBM binding z-score is -0.487.

ATCTCTAGGTACGACTCAGTTCAGTGAAGAACGC returned a PBM binding z-score of 1.28.

Turning to GCGACTGGGGCATAGCAGGTTACCATAAGGTTGG, the PBM binding z-score is -0.975.

In turn, CGTCAAAGTTCAACTAAGGTAACGTAAAGCACGC displayed a PBM binding z-score of 2.05.

TCAGACAGGTGAACGTAACTCAGGTACGCAGTCG displayed a PBM binding z-score of 0.0461.

Another assay concerns RARb:RXRa (NR concentration 270 nM, RXRa partner concentration 90 nM). The description is as above. The procedure, abridged:
as §1
GATACAGGGTCAGCTAGAGGCCTGAGTATGGAAA returned a PBM binding z-score of 3.74.

In the case of CTCGAAAGGTCGTGCTCAGGTGAGCATACCAAAC, the PBM binding z-score was 3.92.

Sequence CGTCCAAGGTCAAAGGTCAGTGAGGAGATGACGG returned a PBM binding z-score of 5.85.

In turn, GATGCTAGGTCAACTGATGGTCAGCTAAAGCTCG gave a PBM binding z-score of 4.11.

On to AGATTGAGGTTATTAAGATCAGGGAATTGCGGTC, for which the PBM binding z-score amounted to 1.41.

CGTCCAAGGCCAATGCTAGGTCAGTGAAAGCATT: the PBM binding z-score came to 2.19.

In the case of GAAACAGGGTCAAGGCCAGAGTACGCGTATTGAT, the PBM binding z-score turned out to be 4.73.

Regarding CCGCCTAGGTCAGGGCCAGTATAGGAGGAACGTT, the PBM binding z-score was 3.43.

The sequence CCGAGTAGGTTAGGGGGCATTCAGGCAACGGTGA returned a PBM binding z-score of 2.11.

Consider ACTCGGAGGACAACGGTCAGAGCTACGCCAGTGA, for which the PBM binding z-score amounted to 2.

Regarding CGTCAAAGTTCAACTAAGGTAACGTACAGCACGC, the PBM binding z-score worked out at 5.42.

Consider GCGACTGGGGCATCAGCAGGTTACAATAACTTAA, for which the PBM binding z-score came to 0.753.

Consider TCTCGGAAGACACGAAAGGTCAGAGCTCGACATC, for which the PBM binding z-score stood at 3.73.

Consider TCGAGAAGGTTAGTCGGGGCATTCAGCCAACATA, for which the PBM binding z-score is 1.36.

The sequence AGAATGAGGTTATACGTAGATCAGGGAGGAAAGT showed a PBM binding z-score of 1.47.

For ATATGTAGGTTATCGGGCCATTCAGTTTGCGCAT, the PBM binding z-score is 1.08.

As to TATACAGGGTAAAAGGCCAGAGTACGAATGTCGA, the PBM binding z-score was found to be 1.85.

In the case of CCTGCTAGGTAAATGGTCAGCTAAAGCAGCTCGC, the PBM binding z-score worked out at 0.261.

Sequence TCTAATTGGTCAAAGGTCACACACTCGAAATGCG had a PBM binding z-score of 5.27.

TCATATAGGTTAATGCTAGGTGAAAGTCCGATCT: the PBM binding z-score was determined as 1.43.

Turning to TAGCCTAGGTCAGATCGGCCCAGTATACGCTATA, the PBM binding z-score turned out to be 2.95.

In the case of CAAACTAGGTAACAGAGGTCAAAGTCCGTGCGTA, the PBM binding z-score came out at 4.11.

Sequence CCTTACGGGTCACTGACAGGTTACAGCATTTGGA gave a PBM binding z-score of 4.06.

CCAGACAGGTGAAAAGTAACTCAGTCTGGTACGC yielded a PBM binding z-score of 0.36.

In the case of ATCTCTAGGTAACCAAGATCAGTGAATGCCGAAC, the PBM binding z-score worked out at 0.119.

On to CCTACTGAGCCAAAGGTCATTGATTCCAATGCTC, for which the PBM binding z-score was determined as 4.57.

As for GCGACTGGGGCATCAGAAGGTTACCATAACTTAA, the PBM binding z-score worked out at 1.2.

Consider ATCTATAGGTAACCAAGTTCAGTGAATGCCGAAC, for which the PBM binding z-score was determined as 1.3.

Turning to CCAGACAGGTGAGAAGGCAACTCAGCCTCGATTA, the PBM binding z-score turned out to be 0.272.

Consider CCAGTCAGGTGAGAAGGTAACTCAGCCTCGATTA, for which the PBM binding z-score amounted to 0.754.

In turn, TCGACTAGGTTAGTCGGGGCATTCAGCCAACATA displayed a PBM binding z-score of 0.662.

Regarding CGTCCAAGTTCAACTAAGGTAACGTAAAGCACGC, the PBM binding z-score came to 3.63.

Sequence AATACAGGGGCACTAGGCCAGAGTAGGTACGAAT had a PBM binding z-score of 1.16.

CCTGCTAGGTCATGGACAGCTAATCTACAGTATG: the PBM binding z-score was 3.84.

Regarding GCTAGTTGGGCAGTAAAAGGTCACACACCGGTCG, the PBM binding z-score stood at 4.16.

Sequence TCAGACGGGTGAAGGTAACTCAGGTACGCAGTCG registered a PBM binding z-score of 0.641.

Consider ATCTCTAGGTACGACTCAGTTCAGTGAAGAACGC, for which the PBM binding z-score was found to be 0.504.

On to GCGACTGGGGCATAGCAGGTTACCATAAGGTTGG, for which the PBM binding z-score was 0.81.

Regarding CGTCAAAGTTCAACTAAGGTAACGTAAAGCACGC, the PBM binding z-score came out at 5.43.

Sequence TCAGACAGGTGAACGTAACTCAGGTACGCAGTCG returned a PBM binding z-score of 1.19.

These data come from the supplement of paper PMC6555819.
